High-throughput results deposited in PubChem BioAssay by National Center for Advancing Translational Sciences (NCATS).
This is one part of a sample in which hits are shown more often than they occur.
DT40 TDP1 no CPT: qHTS for Inhibitors of human tyrosyl-DNA phosphodiesterase 1 (TDP1): qHTS in cells in absence of CPT; DT40 Tdp1-/- hTDP1 cells, no CPT, ATP luminescence, 48 h; Potency, µM (highest dose often 46.2 µM), for the others: at the highest dose activity change, negative = growth inhibition, actives largely listed as inhibitors; actives 15% (n = 420,000); further: potency means the concentration at half of the fitted maximal effect; nearly all actives have a fitted effect of over 55% in size
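A cellular qHTS used chicken DT40 cells lacking endogenous Tdp1 but carrying stably transfected human TDP1. Compounds were applied without camptothecin, and cell growth kinetics were judged by ATP-dependent luminescence after ≥48 hr.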
ALOX12 inh: ALOX12 (human) lipoxygenase inhibition; purified 12hLO, xylenol orange hydroperoxide absorbance; actives 1.1% (n = 580,000); P18054; Potency, µM (titrated, usually from 108 µM), for inactives: top-dose activity change, negative = inhibition, actives largely listed as inhibitors; AID 1671190; further: potency means the concentration at half of the fitted maximal effect
Target sequence (P18054 whole entry, looked up): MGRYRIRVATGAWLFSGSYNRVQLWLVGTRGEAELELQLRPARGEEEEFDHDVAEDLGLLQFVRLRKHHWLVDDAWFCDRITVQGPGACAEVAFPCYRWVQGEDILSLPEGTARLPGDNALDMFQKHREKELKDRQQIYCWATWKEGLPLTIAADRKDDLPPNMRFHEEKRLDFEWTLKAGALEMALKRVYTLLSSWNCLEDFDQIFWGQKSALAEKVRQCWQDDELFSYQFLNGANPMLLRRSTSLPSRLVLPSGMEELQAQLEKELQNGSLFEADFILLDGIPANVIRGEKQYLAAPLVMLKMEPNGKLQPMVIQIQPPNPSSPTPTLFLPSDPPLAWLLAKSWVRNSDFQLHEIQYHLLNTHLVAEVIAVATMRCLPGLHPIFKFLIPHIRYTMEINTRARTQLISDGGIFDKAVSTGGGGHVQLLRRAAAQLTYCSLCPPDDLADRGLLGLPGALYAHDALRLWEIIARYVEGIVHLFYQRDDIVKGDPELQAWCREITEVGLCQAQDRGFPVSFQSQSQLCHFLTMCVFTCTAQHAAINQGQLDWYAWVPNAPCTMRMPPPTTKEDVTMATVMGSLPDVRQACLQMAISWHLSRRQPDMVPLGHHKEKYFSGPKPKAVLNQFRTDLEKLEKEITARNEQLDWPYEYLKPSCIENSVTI
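Purified human 12hLO at 150 nM in 25 mM Hepes, 0.01% Triton X-100, pH 7.0, preincubated 15 min at room temperature with compound. Reaction started with 40 uM arachidonic acid, 30 min at room temperature. Hydroperoxide measured by Fe-xylenol orange, 573/405 nm absorbance ratio.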
IL1B secr inh: blocks inflammasome-driven IL-1 beta release. THP-1 LPS/ATP IL-1B secretion, AlphaLISA, 16 h; active compounds read low. activity change, % at 57.5 µM. actives 4.7% (n = 360,000); in the data active means activity change below about -50%; inconclusive means mostly about -30% to -49%
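THP-1 cells pretreated 1 hr with compounds (up to 57.5 uM final), then stimulated with LPS (250 ng/mL final) plus ATP (1.25 mM final); secreted IL-1B measured by AlphaLISA after 16 hr, decreased signal indicating inhibition.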
HT1080 IDH1KD tx: toxicity to HT-1080 IDH1 knockdown cells (counter line); HT-1080 IDH1 knockdown viability, ATP luminescence, 48 h; Potency, µM (series often up to 46.1 µM), inactives show at the highest dose activity, negative = toxicity, usual class: cytotoxic; actives 2% (n = 360,000); AID 686971;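 further: potency means the concentration at half of the fitted maximal effect; 0% = DMSO wells and -100% = cell-free medium wells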
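IDH1KD HT-1080 cells, 750/well, RPMI + 5% FBS; compound pinned after 2 h settling; 48 h, 37 °C; CellTiter-Glo luminescence; % activity normalised to DMSO and no-cell wells; curves fitted, classed by r2 and efficacy.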
HT1080NT lethal: kills 2HG-producing HT-1080-NT fibrosarcoma cells; HT-1080-NT fibrosarcoma viability, CellTiter-Glo ATP luminescence, 48 h; Potency, µM (titrated, usually from 46.1 µM), without a hit: top-dose activity, negative = less viability, usual class: cytotoxic; actives 1.6% (n = 360,000); AID 686970;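 further: NT is the 2HG producing partner of a matched IDH1 knockdown line; potency means the concentration at half of the fitted maximal effect; 0% = DMSO-treated cells and -100% = media-only wells without cells; nearly all actives have a fitted effect of over 55% in size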
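Toxicity toward the 2HG-producing NT line was scored as %Activity, normalised to DMSO and no-cell wells, from CellTiter-Glo luminescence after 48 hours' treatment.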
DT40 TDP1 CPT: DT40-hTDP1 cell growth loss with CPT; chicken DT40 Tdp1-/-;hTDP1 cells + 20 nM CPT, ATP luminescence, 48 h; Potency, µM (titrated, usually from 46.2 µM), without a hit: at the top dose activity change, negative = growth inhibition, most hits filed as inhibitors; actives 12% (n = 420,000); AID 686979; further: potency means the concentration at half of the fitted maximal effect; nearly all actives have a fitted effect of over 55% in size
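Chicken DT40 Tdp1-/- cells complemented with human TDP1, 400 cells/well, exposed to compounds plus 20 nM camptothecin for at least 48 h at 37 C; viability read as ATP content by CellTiter-Glo luminescence.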
The depositor's hits bear a star; i = inactive; ? = inconclusive; . = no result shown; [ ] = another dose, or the depositor's remark. Unless noted, the call rests on the fitted dose curve; in most records, active means well fitted curve in the direction sought with a large enough effect; inconclusive means small, poorly fitted or top-dose-only effect, or another doubt; inactive means no such curve, though single readings can be large; an effect the other way counts as inactive or inconclusive. Unless noted, on the % scale 0 is the no-effect control and ±100 the full control effect.

SMILES	DT40 TDP1 no CPT	ALOX12 inh	IL1B secr inh	HT1080 IDH1KD tx	HT1080NT lethal	DT40 TDP1 CPT
NC(=S)N/N=C/c1ccc(C23CC4CC(CC(C4)C2)C3)cc1	3.66µM*	.	16.2	?	?	9.2µM*
CCCCCCCN1C/C=C\C(c2ccc(OC)cc2)N(Cc2ccc(F)cc2)C(=O)[C@H]1Cc1ccccc1 (stereo partly specified)	18.4µM*	.	3.8	-1.4%	-3.6%	?
Cc1ccccc1-c1nc(S(=O)(=O)c2ccc(Cl)cc2)c(NCCN2CCOCC2)o1	?	-21.8%	-51.5*	?	-2.6%	?
Cc1cccc(CS(=O)(=O)C(C)C(=O)N(C)Cc2cccc(F)c2)c1 (stereo unspecified)	.	-4.6%	.	.	.	.
Cc1ccc2c(CSc3nc4ccccc4c(=O)n3CCCO)cc(=O)oc2c1C	23.1µM*	?	-4.3	?	?	?
COc1ccc(-c2ccc(C(=O)NCc3ccc(C(F)(F)F)cc3)c3occc23)c(C)c1	16.4µM*	12.8%	-22.2	?	?	18.4µM*
Cc1cccc(NC(=O)c2c(NC(=O)c3cccs3)sc3c2CCC(C)C3)c1 (stereo unspecified)	10.3µM*	?	.	.	.	23.1µM*
COc1cc(CNc2cccc3[nH]c(C(F)(F)F)nc23)cc(OC)c1	25.9µM*	-4.8%	41.1	-6.6%	-15.0%	23.1µM*
CCOc1ccccc1NC(=O)c1c(NCc2cccs2)sc2c1CCC(C)C2 (stereo unspecified)	18.4µM*	-27.6%	.	.	.	?
COc1cc(/C=C2/SC(=O)N(CC(=O)N3CCCC3)C2=O)ccc1Oc1ccc([N+](=O)[O-])cn1	20.6µM*	43.5%	-63.3*	-3.1%	-1.2%	?
COC(=O)[C@H](C)N(Cc1ccc(Cl)c(Cl)c1)S(=O)(=O)CCN1CCN(c2ccccc2)CC1	18.4µM*	-2.1%	-2.0	0.9%	-0.5%	?
O=c1c2ccccc2oc2ccc(NCCCN3CCOCC3)cc12	-23.0%	-27.0%	-53.3*	-12.2%	-2.5%	?
Cn1c(CN(CCN2CCCCC2)CC2CCCN(C3CCCC3)C2)nc2ccccc21 (stereo unspecified)	.	104.0%	.	.	.	.
c1ccc(Cn2c(CNc3nc4ccccc4n3CCN3CCCCC3)nc3ccccc32)cc1	?	-25.9%	-50.5*	23.1µM*	20.6µM*	?
CC(C)(C)OC(=O)C[C@H]1C/C=C\C[C@H](CC(=O)N[C@H](CO)Cc2ccccc2)C(=O)N[C@H](Cc2ccccc2)COC1=O	23.1µM*	-9.0%	-57.9*	1.4%	0.6%	23.1µM*
CCOc1ccc(NC(=O)c2c(NC(=O)CN3CCCC3)sc3c2CCC(C(C)(C)C)C3)cc1 (stereo unspecified)	.	28.8%	.	.	.	.
O=C(Nc1cnn(Cc2ccc(Cl)cc2Cl)c1)c1noc2c1CCc1ccccc1-2	?	-6.0%	.	.	.	16.4µM*
O=c1[nH]c(N/N=C/c2ccccc2)nc2ccccc12	?	-3.1%	4.5	21.3%	-5.3%	-29.8%
O=C(Nc1cc2c(cc1Sc1ccccc1)OCCO2)c1ccc2c(c1)OCCCO2	.	3.3%	.	.	.	.
COc1ccc(Cn2c(SCc3ccc(C(=O)NC4CCCCC4)cc3)nc3ccncc32)cc1	16.4µM*	-8.2%	.	.	.	?
O=C1CS(=O)(=O)N(Cc2ccccc2F)c2ccc(Br)cc21	-15.6%	?	21.4	-1.1%	?	-5.5%
Fc1ccc(-c2nnc3ccc(NCC4CC4)nn23)nc1	.	12.8%[176 µM]	.	.	.	.
Cc1ccc(-c2nc3c(c(SCC(=O)N4CCOCC4)n2)Cc2c(CO)cnc(C)c2O3)cc1	10.3µM*	0.0%	5.4	-0.7%	2.9%	23.1µM*
Cc1ccc(S(=O)(=O)Oc2ccc3oc(=O)c(-c4ccccc4)c(C)c3c2)cc1	.	4.4%	.	.	.	.
Cc1ccc([N+](=O)[O-])cc1S(=O)(=O)N(C)N=Cc1cnc2ccc(Br)cn12	.	8.63µM*	.	.	.	.
SMILES	DT40 TDP1 no CPT	ALOX12 inh	IL1B secr inh	HT1080 IDH1KD tx	HT1080NT lethal	DT40 TDP1 CPT
CCOCC(=O)Nc1c(C(=O)Nc2ccc3c(c2)OCCO3)oc2ccccc12	8.2µM*	3.0%	0.0	?	?	?
CCn1c(=O)c(C(=O)CN2CCc3ccccc32)c(N)n(Cc2ccccc2)c1=O	?	-6.6%	0.0	?	-1.7%	?
CCOc1ccc(S(=O)(=O)NCc2ccccc2)cc1C(N)=O	?	0.3%	-8.4	-15.6%	2.1%	?
Cc1c(C(=O)C(=O)Nc2ccc(C(N)=O)cc2)c2ccccc2n1C	.	1.6%	.	.	.	.
Cc1cccn2c(=O)c3cc(C(=O)NCc4ccc(F)cc4)c(=N)n(CC4CCCO4)c3nc12 (stereo unspecified)	23.1µM*	-22.8%	4.8	0.1%	-3.5%	?
Cc1ccccc1Nc1nc(N)nc(CSCC(=O)Nc2cccc(Br)c2)n1	16.4µM*	15.8%	-5.5	-0.8%	1.7%	?
CCOC(=O)c1cnc(SCc2nc(-c3cccc(Cl)c3)oc2C)nc1N	.	-7.5%	.	.	.	.
Cc1ccc(-c2c3c(nc4sc(C(N)=O)c(N)c24)CCCC3)o1	-23.6%	-21.9%	-25.4	-7.6%	-2.1%	-5.0%
CCc1nc2c(c(-c3ccc(Cl)cc3)n1)CCN(CC1CC1)CC2	.	41.6%[176 µM]	.	.	.	.
COC(CN(C)C(C(=O)NC1CCCCC1)c1ccccc1)OC (stereo unspecified)	-7.8%	63.0%	-0.3	13.2%	18.0%	-0.3%
CCOC(=O)CCc1c(C)c2cc3c(c(C)c2oc1=O)OCN(CCc1ccccc1OC)C3	?	-79.3%	.	.	.	29.1µM*
CC(C)n1c(CSCc2ccc(Cl)cc2Cl)n[nH]c1=S	?	44.7µM*	20.6	-2.3%	-14.4%	-25.4%
O=C(NCC(F)(F)F)c1cc2c(c(-c3cccc(-c4ccccc4F)c3)n1)[C@@H](CCO)N(C(=O)CC1CC1)C2	?	?	?	20.6µM*	?	?
COC(=O)c1ccc(OCC(O)CN2C(=O)c3ccccc3C2=O)cc1 (stereo unspecified)	2.9%	11.5%	-3.2	25.1%	9.0%	8.2%
COc1ccc(-c2n[nH]c(=S)n2Cc2ccccc2)cc1OC	6.4%	?	10.8	0.3%	1.4%	8.2%
Cc1ccccc1CN(C)C(C)C(=O)Nc1ccccc1F (stereo unspecified)	25.9µM*	5.1%	-0.3	-5.2%	-4.6%	?
CC1(COc2ccccc2)COc2ccc(C(=O)NC3CCC(O)CC3)cc2N1 (stereo unspecified)	.	-7.2%[176 µM]	.	.	.	.
